# Inconclusive results are not listed. The source made the active and inactive calls. How the source made its calls: active means hit-call score of the fitted dose curve at least 0.9, where 1 is the maximum; inconclusive means response in the unintended direction; inactive means score below 0.9.
# What was measured:
# [1] = biological target: human Opioid Receptor Mu (Opiate Mu), OPRM1 (gene 4988) (UniProt P35372); experiment: NVS_GPCR_hOpiate_mu: NovaScreen (NVS) G Protein-Coupled Receptor Assay for human Opioid Receptor Mu (Opiate Mu) (AID 2283290);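 further: hits lower bound tracer signal versus DMSO meaning displacement of the ligand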
# Sequence of human Opioid Receptor Mu (Opiate Mu), OPRM1 (gene 4988) (P35372 whole entry, looked up): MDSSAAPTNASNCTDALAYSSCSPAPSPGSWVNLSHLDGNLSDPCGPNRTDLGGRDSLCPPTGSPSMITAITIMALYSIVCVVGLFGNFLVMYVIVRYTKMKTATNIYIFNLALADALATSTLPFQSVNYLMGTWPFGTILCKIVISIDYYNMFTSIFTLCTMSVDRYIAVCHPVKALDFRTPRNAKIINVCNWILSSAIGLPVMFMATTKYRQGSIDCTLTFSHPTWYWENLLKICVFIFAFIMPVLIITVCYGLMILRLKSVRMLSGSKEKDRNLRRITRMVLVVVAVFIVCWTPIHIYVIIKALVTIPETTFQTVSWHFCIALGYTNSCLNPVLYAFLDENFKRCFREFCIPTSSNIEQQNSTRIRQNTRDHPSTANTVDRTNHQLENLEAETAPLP
# Procedure, shortened: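 Cell-free radioligand binding to membranes from CHO cells expressing the receptor; bound tracer measured by filter-based scintillation counting 2.5 hours after dosing. Loss of signal versus DMSO baseline reflects displacement; primary screen at 25 uM in duplicate, actives followed up in concentration series.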
# [2] = biological target: rat Adrenergic, Alpha 1A Receptor (Adra1A), Adra1a (gene 29412) (UniProt P43140); experiment: NVS_GPCR_rAdra1A: NovaScreen (NVS) G Protein-Coupled Receptor Assay for rat Adrenergic, Alpha 1A Receptor (Adra1A) (AID 2283296)
# Sequence of rat Adrenergic, Alpha 1A Receptor (Adra1A), Adra1a (gene 29412) (P43140 whole entry, looked up): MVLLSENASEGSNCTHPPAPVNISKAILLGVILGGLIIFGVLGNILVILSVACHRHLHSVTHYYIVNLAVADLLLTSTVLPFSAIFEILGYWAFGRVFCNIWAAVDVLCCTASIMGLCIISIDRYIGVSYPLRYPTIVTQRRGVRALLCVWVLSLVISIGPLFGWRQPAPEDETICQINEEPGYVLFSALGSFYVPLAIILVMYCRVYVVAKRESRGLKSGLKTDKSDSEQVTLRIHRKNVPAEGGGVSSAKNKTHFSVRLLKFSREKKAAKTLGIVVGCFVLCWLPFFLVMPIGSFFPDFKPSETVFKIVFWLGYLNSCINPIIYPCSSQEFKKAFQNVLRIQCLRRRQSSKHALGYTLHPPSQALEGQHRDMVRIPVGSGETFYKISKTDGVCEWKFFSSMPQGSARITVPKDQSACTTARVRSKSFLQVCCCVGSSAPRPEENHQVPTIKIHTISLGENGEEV
# Procedure, shortened: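 Filter radiodetection after 1 h competitive binding on CEC-pretreated rat cortical membranes. Duplicate single-point screening at 25 uM; active chemicals retested across concentration series.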
# [3] = biological target: rat Adrenergic Receptor, Alpha 2 (Adra2), Non-selective Binding, Adra2a (gene 25083) (UniProt P22909); experiment: NVS_GPCR_rAdra2_NonSelective: NovaScreen (NVS) G Protein-Coupled Receptor Assay for rat Adrenergic Receptor, Alpha 2 (Adra2), Non-selective Binding (AID 2283299)
# Sequence of rat Adrenergic Receptor, Alpha 2 (Adra2), Non-selective Binding, Adra2a (gene 25083) (P22909 whole entry, looked up): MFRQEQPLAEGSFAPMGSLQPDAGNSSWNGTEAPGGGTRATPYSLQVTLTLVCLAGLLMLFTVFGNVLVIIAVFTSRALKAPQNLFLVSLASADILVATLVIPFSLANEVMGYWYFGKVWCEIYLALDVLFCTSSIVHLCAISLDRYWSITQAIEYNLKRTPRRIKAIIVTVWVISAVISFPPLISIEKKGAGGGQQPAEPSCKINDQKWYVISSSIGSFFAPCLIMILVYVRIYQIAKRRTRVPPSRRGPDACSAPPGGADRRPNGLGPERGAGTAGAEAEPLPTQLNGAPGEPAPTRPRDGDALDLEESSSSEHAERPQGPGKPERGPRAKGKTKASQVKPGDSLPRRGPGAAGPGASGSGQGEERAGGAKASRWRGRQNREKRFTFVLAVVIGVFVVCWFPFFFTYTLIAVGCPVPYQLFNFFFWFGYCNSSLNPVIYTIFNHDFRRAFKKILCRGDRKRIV
# Procedure, shortened: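 Filter-based scintillation counting of radioligand binding to rat cortical membrane receptors, measured 1.25 hours post-dosing; loss of signal versus DMSO indicates displacement. Initial single-concentration duplicate at 25 uM, then concentration series.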
# Adra2b (gene 24174) = Adra2b (gene 24174) (UniProt P19328); experiment: NVS_GPCR_rmAdra2B: NovaScreen (NVS) G Protein-Coupled Receptor Assay for hybird cells Adrenergic, Alpha 2B Receptor (Adra2B) (AID 2283306)
# Sequence of Adra2b (gene 24174) (P19328 whole entry, looked up): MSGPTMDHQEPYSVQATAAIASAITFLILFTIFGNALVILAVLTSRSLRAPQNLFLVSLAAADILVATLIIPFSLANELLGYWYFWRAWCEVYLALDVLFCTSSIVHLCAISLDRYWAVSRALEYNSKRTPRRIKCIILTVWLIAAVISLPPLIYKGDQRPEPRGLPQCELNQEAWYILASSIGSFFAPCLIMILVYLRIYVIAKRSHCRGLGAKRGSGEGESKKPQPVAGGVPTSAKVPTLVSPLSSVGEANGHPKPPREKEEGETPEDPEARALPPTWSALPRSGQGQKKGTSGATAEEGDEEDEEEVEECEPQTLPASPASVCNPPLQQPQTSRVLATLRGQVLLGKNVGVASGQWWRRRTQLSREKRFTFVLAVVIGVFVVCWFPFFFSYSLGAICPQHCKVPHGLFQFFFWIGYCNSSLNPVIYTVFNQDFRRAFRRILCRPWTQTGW
# Procedure, shortened: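 Compounds screened first at 25 uM in duplicate, with actives followed up in concentration-response; specific radioligand displacement from hybrid neuroglioma/blastoma cell membrane preparations measured by filter scintillation counting after 1 h, normalized to DMSO.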
# [4] = biological target: rat Somatostatin Receptor (SST), Sstr1 (gene 25033) (UniProt P28646); experiment: NVS_GPCR_rSST: NovaScreen (NVS) G Protein-Coupled Receptor Assay for rat Somatostatin Receptor (SST) (AID 2283314)
# Sequence of rat Somatostatin Receptor (SST), Sstr1 (gene 25033) (P28646 whole entry, looked up): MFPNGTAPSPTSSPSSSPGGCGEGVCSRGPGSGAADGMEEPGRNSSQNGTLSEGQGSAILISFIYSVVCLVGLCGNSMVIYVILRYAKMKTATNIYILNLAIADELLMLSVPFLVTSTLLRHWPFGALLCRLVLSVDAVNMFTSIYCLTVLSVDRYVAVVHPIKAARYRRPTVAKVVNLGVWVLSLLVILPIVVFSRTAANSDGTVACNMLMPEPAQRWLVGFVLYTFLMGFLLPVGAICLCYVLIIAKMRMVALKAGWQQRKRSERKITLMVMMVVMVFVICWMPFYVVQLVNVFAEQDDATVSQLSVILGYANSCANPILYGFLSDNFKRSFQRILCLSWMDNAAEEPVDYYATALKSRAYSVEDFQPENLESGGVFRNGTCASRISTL
# Procedure, shortened: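 Single-concentration duplicate screen (25 uM), then concentration-response up to 50 uM for chemicals passing a threshold such as 30% inhibition. Membranes came from rat forebrain. Binding was measured 1 h post-dose by filter radiodetection and scintillation, relative to DMSO.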
# [5] = biological target: guinea pig Bradykinin Receptor B2 (BK2), BDKRB2 (gene 100135486) (UniProt O70526); experiment: NVS_GPCR_gBK2: NovaScreen (NVS) G Protein-Coupled Receptor Assay for guinea pig Bradykinin Receptor B2 (BK2) (AID 2283292)
# Sequence of guinea pig Bradykinin Receptor B2 (BK2), BDKRB2 (gene 100135486) (O70526 whole entry, looked up): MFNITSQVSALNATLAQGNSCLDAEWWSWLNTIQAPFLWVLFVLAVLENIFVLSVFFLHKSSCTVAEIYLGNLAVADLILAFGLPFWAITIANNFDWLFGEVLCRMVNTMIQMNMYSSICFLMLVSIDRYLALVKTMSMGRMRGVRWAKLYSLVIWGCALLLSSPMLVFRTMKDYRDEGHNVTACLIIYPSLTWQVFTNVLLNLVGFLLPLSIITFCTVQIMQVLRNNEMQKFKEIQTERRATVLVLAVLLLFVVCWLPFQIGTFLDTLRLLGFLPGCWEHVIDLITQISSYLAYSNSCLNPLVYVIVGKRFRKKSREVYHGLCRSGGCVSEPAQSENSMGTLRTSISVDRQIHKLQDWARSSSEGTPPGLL
# Procedure, shortened: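 Guinea pig ileum membrane preparation incubated 1 h with radioligand and test chemical; bound counts measured after filtration. Primary duplicate screening at 25 uM, then singleton concentration series with a 50 uM top dose; DMSO as baseline.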
# [6] = biological target: rat Adrenergic Receptor, Beta (Adrb), Non-selective Binding, Adrb1 (gene 24925) (UniProt P18090); experiment: NVS_GPCR_rAdrb_NonSelective: NovaScreen (NVS) G Protein-Coupled Receptor Assay for rat Adrenergic Receptor, Beta (Adrb), Non-selective Binding (AID 2283298)
# Sequence of rat Adrenergic Receptor, Beta (Adrb), Non-selective Binding, Adrb1 (gene 24925) (P18090 whole entry, looked up): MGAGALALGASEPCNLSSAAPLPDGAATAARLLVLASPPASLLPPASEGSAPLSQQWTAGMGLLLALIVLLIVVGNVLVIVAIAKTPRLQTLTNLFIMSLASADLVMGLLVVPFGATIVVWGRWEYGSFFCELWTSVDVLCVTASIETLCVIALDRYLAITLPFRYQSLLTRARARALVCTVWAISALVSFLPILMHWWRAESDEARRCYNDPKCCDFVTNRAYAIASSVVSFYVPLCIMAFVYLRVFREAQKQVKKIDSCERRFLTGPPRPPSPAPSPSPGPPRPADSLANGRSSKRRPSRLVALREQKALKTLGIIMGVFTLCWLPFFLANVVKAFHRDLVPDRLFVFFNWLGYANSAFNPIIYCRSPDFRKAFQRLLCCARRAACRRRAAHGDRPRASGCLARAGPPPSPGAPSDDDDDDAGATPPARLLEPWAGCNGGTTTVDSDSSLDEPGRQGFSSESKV
# Procedure, shortened: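 Rat cortical membranes incubated 1 h with beta-adrenergic radioligand and test chemical; bound ligand measured by filtration and scintillation counting. Screen at 25 uM duplicate, then concentration series with 50 uM maximum; loss of signal versus DMSO.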
# [7] = biological target: rat Histamine Receptor (H3), Hrh3 (gene 85268) (UniProt Q9QYN8); experiment: NVS_GPCR_rH3: NovaScreen (NVS) G Protein-Coupled Receptor Assay for rat Histamine Receptor (H3) (AID 2283303)
# Procedure, shortened: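 Filter-binding radioligand competition on rat forebrain membranes, 1 h incubation; compounds screened at 25 µM in duplicate and followed in concentration series to 50 µM, loss of bound signal vs DMSO.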
# [8] = biological target: rat Opioid Receptor, Non-selective Sodium (Na+) Binding, Oprm1 (gene 25601) (UniProt P33535); experiment: NVS_GPCR_rOpiate_NonSelectiveNa: NovaScreen (NVS) G Protein-Coupled Receptor Assay for rat Opioid Receptor, Non-selective Sodium (Na+) Binding (AID 2283311)
# Sequence of rat Opioid Receptor, Non-selective Sodium (Na+) Binding, Oprm1 (gene 25601) (P33535 whole entry, looked up): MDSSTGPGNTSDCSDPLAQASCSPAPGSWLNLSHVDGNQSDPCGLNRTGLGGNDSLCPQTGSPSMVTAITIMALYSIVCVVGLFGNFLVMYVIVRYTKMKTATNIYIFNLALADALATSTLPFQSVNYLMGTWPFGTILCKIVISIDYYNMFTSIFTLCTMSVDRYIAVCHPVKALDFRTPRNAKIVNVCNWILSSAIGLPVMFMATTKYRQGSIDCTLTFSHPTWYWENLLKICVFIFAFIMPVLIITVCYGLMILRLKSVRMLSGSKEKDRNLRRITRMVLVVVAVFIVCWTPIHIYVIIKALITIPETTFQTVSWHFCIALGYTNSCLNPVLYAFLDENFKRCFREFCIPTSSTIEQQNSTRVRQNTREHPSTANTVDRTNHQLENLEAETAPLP
# Procedure, shortened: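 Filtration radioligand binding on rat forebrain membrane preparations, read 1.5 h after dosing. Single-concentration 25 µM primary screen in duplicate, followed by singleton concentration series to 50 µM max for actives; DMSO baseline.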
# [9] = biological target: rat Neonicotinoid receptor (NNR), Chrna7 (gene 25302) (UniProt Q05941); experiment: NVS_LGIC_rNNR_BungSens: NovaScreen (NVS) Ligand-Gated Ion Channel Assay for rat Neonicotinoid receptor (NNR) (AID 2283315)
# Sequence of rat Neonicotinoid receptor (NNR), Chrna7 (gene 25302) (Q05941 whole entry, looked up): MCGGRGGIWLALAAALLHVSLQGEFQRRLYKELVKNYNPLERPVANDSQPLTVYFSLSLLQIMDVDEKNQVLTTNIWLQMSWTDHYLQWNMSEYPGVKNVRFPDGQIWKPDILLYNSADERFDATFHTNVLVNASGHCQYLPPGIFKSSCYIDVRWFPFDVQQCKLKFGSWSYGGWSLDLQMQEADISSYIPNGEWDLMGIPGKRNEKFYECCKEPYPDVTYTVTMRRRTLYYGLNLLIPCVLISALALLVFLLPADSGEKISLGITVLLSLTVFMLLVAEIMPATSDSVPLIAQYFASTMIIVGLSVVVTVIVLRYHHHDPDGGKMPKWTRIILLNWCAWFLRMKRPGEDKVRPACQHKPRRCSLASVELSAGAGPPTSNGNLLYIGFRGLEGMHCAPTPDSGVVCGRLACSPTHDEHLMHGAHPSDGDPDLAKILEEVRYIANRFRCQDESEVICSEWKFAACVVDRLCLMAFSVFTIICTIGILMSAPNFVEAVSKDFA
# Procedure, shortened: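 Rat cortical membrane preparation incubated 2.5 h with tritiated or iodinated radioligand and test chemical. Bound radioactivity was filtered and counted by scintillation, and displacement was analysed against DMSO.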
# [10] = biological target: Metabotropic glutamate receptor 1 (Rattus norvegicus) (UniProt P23385); experiment: NVS_GPCR_rmMGluR1: NovaScreen (NVS) G Protein-Coupled Receptor Assay for rat Glutamate Metabotropic Receptor 1 (MGluR1) (AID 2283305)
# Procedure, shortened: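 Binding to native receptor from rat cerebellum extract, measured as displacement of a radioligand (scintillation counting, filter separation) after 1 hour. Compounds tested at 25 uM in duplicate, then titrated to a 50 uM maximum.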
# [11] = biological target: guinea pig Serotonin, 5-Hydroxytryptamine Receptor 4 (5HT4), HTR4 (gene 100135548) (UniProt O70528); experiment: NVS_GPCR_g5HT4: NovaScreen (NVS) G Protein-Coupled Receptor Assay for guinea pig Serotonin, 5-Hydroxytryptamine Receptor 4 (5HT4) (AID 2283294)
# Sequence of guinea pig Serotonin, 5-Hydroxytryptamine Receptor 4 (5HT4), HTR4 (gene 100135548) (O70528 whole entry, looked up): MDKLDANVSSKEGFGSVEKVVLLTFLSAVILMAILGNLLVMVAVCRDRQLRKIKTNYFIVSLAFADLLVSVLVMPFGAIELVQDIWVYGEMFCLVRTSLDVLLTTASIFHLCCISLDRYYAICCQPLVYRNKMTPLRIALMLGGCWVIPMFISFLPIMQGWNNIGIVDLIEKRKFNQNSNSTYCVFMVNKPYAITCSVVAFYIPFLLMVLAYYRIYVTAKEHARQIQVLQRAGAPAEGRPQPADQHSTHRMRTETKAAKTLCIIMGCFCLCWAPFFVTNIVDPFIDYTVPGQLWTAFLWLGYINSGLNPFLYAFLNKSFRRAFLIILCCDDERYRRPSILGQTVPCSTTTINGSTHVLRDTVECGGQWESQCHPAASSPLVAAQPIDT
# Procedure, shortened: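 Compounds first screened in duplicate at 25 uM, actives followed up in concentration series. Binding measured as displacement of specific radioligand from guinea pig striatal membranes, 1 h, filter-based scintillation read-out versus DMSO baseline.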
# [12] = biological target: rat Serotonin, 5-Hydroxytryptamine Receptor (5HT), Non-Selective Binding, Htr1a (gene 24473) (UniProt P19327); experiment: NVS_GPCR_r5HT_NonSelective: NovaScreen (NVS) G Protein-Coupled Receptor Assay for rat Serotonin, 5-Hydroxytryptamine Receptor (5HT), Non-Selective Binding (AID 2283295)
# Sequence of rat Serotonin, 5-Hydroxytryptamine Receptor (5HT), Non-Selective Binding, Htr1a (gene 24473) (P19327 whole entry, looked up): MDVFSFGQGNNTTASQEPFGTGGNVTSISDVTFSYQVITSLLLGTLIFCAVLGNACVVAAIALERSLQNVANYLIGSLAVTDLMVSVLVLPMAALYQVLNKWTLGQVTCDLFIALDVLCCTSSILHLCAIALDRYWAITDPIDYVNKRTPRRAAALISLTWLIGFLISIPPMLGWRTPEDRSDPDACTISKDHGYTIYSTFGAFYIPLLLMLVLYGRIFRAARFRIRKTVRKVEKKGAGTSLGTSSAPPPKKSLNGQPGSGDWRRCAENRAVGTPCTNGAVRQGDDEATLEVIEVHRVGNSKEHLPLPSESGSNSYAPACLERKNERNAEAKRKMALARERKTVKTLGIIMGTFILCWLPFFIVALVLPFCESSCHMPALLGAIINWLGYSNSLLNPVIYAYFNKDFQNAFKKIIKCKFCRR
# Procedure, shortened: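 Rat cortex membrane preparation incubated 1 h with radioligand and test chemical; bound radioactivity counted after filtration. Screening began in duplicate at 25 uM with concentration-series follow-up; fitting relative to DMSO.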
# [13] = test system: rat Adrenergic, Alpha 1B Receptor (Adra1B), gene 24173; experiment: NVS_GPCR_rAdra1B: NovaScreen (NVS) G Protein-Coupled Receptor Assay for rat Adrenergic, Alpha 1B Receptor (Adra1B) (AID 2283297)
# Procedure, shortened: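 Filter-binding radioligand competition on membranes from rat liver, read after 1 h by scintillation counting. Single-concentration duplicate screen at 25 uM, followed by concentration-response on actives, normalised to DMSO.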
# [14] = biological target: rat Opioid Receptor, Non-selective Binding, Oprm1 (gene 25601) (UniProt P33535); experiment: NVS_GPCR_rOpiate_NonSelective: NovaScreen (NVS) G Protein-Coupled Receptor Assay for rat Opioid Receptor, Non-selective Binding (AID 2283318)
# Procedure, shortened: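 Filter-based radioligand displacement using rat forebrain membrane preparations, measured 1.5 h post-dosing. Single-concentration duplicate screen at 25 uM, follow-up in concentration series; activity taken as signal loss relative to DMSO.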
# [15] = biological target: rat Neurokinin-1 Receptor (NK1), Tacr1 (gene 24807) (UniProt P14600); experiment: NVS_GPCR_rNK1: NovaScreen (NVS) G Protein-Coupled Receptor Assay for rat Neurokinin-1 Receptor (NK1) (AID 2283309)
# Procedure, shortened: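 Competitive radioligand binding to NK1 in rat submaxillary membranes, 1 h incubation, filtration and scintillation read-out. Compounds first screened at 25 uM in duplicate, then concentration-response for actives; signal loss relative to DMSO.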
structure (smiles),measurement,setting,value
CCOC(=O)CCC(=O)OCC,outcome,[1],inactive
same,outcome,[2],inactive
same,outcome,[3],inactive
CNC(=O)[C@H]1O[C@@H](n2cnc3c(NCc4cc(Cl)ccc4OCc4cc(C)no4)ncnc32)[C@H](O)[C@@H]1N,outcome,Adra2b (gene 24174),inactive
same,AC50,[4],37.9 µM (active)
NCCO,outcome,[5],inactive
CNCc1cc(F)ccc1Oc1ccc(Cl)c(Cl)c1,AC50,[6],12.2 µM (active)
same,outcome,[7],inactive
same,AC50,Adra2b (gene 24174),8.41 µM (active)
same,AC50,[8],25 µM (active)
same,AC50,[9],28.5 µM (active)
CC1(C)CC(N=C=O)CC(C)(CN=C=O)C1 (stereo not given),outcome,[10],inactive
CCCCC(CC)COC(=O)CC(C(=O)OCC(CC)CCCC)S(=O)(=O)O (stereo not given),AC50,[1],14.8 µM (active)
same,AC50,[11],36 µM (active)
same,AC50,[12],25 µM (active)
same,AC50,[13],29.2 µM (active)
same,AC50,[3],32.9 µM (active)
same,AC50,Adra2b (gene 24174),22.4 µM (active)
NC(=O)Cn1c(=O)cc(CCN2CCN(c3nccc4sccc34)CC2)c2ccc(F)cc21,AC50,[12],0.0315 µM (active)
same,AC50,[2],0.258 µM (active)
same,AC50,[13],0.595 µM (active)
same,AC50,[3],0.167 µM (active)
same,AC50,Adra2b (gene 24174),0.131 µM (active)
same,AC50,[8],1.38 µM (active)
same,AC50,[14],1.45 µM (active)
Nc1ccccc1N,outcome,[15],inactive
Cc1cc(=O)[nH]c(=S)[nH]1,AC50,[4],13.2 µM (active)
Cc1nc(-c2ccc3c(c2)CCN(CCC2CCC(NC(=O)/C=C/c4ccc(F)cc4)CC2)CC3)no1 (stereo not given),outcome,[6],inactive
same,outcome,[9],inactive
Oc1ccc2ccccc2c1N=Nc1ccccc1,AC50,[1],37.4 µM (active)
CC(=O)C(C)=CC1C(C)=CCCC1(C)C (stereo not given),outcome,[12],inactive
same,outcome,[6],inactive
CC(C)(C)c1cc(O)c(C(C)(C)C)cc1O,AC50,[4],3.63 µM (active)
CCCCCCC(=O)OCC,outcome,[11],inactive
Nc1ccc(S(=O)(=O)c2ccc(N)cc2)cc1,outcome,[8],inactive

# — PubChem BioAssay (EPA / NIEHS)
